Measurements reported in PubChem BioAssay AID2071 (Sanford-Burnham Center for Chemical Genomics, 2009).
Out of some 280,000 compounds screened, about 1,700 (0.61%) were called active. Rule as the data show it: active = inhibition mostly above about 24% (no sharp cut-off); inactive = mostly below about 32%. For the sample, actives were picked, then their nearest neighbours and some compounds at random.

Experiment: NALP1 inflammasome inhibitors in reconstituted yeast, colorimetric, S. cerevisiae, triplicate retest (AID 2071)
Conditions: S. cerevisiae NALP1/ASC/caspase-1 growth, X-gal OD620, 72 h, stronger effect = higher value

## CC(C)CC(=O)NC(=S)Nc1cc(C(=O)O)ccc1Cl
At 10 µM unless noted
  inhibition: 11.6% (inactive)

## CC(C)CC(=O)NC(=S)Nc1ccc(F)cc1F
At 10 µM unless noted
  inhibition: 42.9% (active)

## Cn1c(SCC(=O)Nc2ccc(Br)cc2F)nnc1-c1ccco1
At 10 µM unless noted
  inhibition: 31.1% (active)

## COc1cc(C2C(C(=O)c3ccc(C)o3)=C(O)C(=O)N2Cc2cccnc2)ccc1O (centres undefined)
At 10 µM unless noted
  inhibition: -2.8% (inactive)

## Cc1cccc(NC(=O)c2ccc(S(=O)(=O)N(C)CC3CCCO3)cc2)c1C (centres undefined)
At 10 µM unless noted
  inhibition: 15.7% (inactive)

## C=CS(=O)c1sc(Cl)c(N2CCOCC2)c1[N+](=O)[O-] (centres undefined)
At 10 µM unless noted
  inhibition: 37.6% (active)

## Cn1c(SCC(=O)c2ccc(F)cc2)nnc1-c1ccccn1
At 10 µM unless noted
  inhibition: 4.2% (inactive)

## FC(F)(F)c1nnc2c3ccccc3c(Cl)nn12
At 10 µM unless noted
  inhibition: 2.1% (inactive)

## Cc1nc(NCCN)c(C#N)c2c1COC(C)(C)C2
At 10 µM unless noted
  inhibition: 8.1% (inactive)

## CC(C)Cc1nc(Cl)c(C#N)c2c1CCC2
At 10 µM unless noted
  inhibition: 8% (inactive)

## COc1ccc(C2C(C(C)=O)=C(O)C(=O)N2Cc2cccnc2)cc1 (centres undefined)
At 10 µM unless noted
  inhibition: 33.6% (active)

## CC1(C)Cc2cccc(OCC(=O)NCc3ccccc3)c2O1
At 10 µM unless noted
  inhibition: -5.5% (inactive)

## CC(C)(C)c1ccc(NC(=O)NCc2ccco2)cc1
At 10 µM unless noted
  inhibition: 21.4% (inactive)

## CCn1c(SCC(=O)NC2CC2)nnc1-c1ccccn1
At 10 µM unless noted
  inhibition: 20% (inactive)

## Cc1ccc(-n2ncc(C(=O)NC3CC3)c2C2CCN(C(=O)OC(C)(C)C)CC2)c(C)c1
At 10 µM unless noted
  inhibition: -2.6% (inactive)

## Cc1ccccc1C(=O)NC(=S)NC1CC1
At 10 µM unless noted
  inhibition: 12.2% (inactive)

## COc1ccc(NCCc2ccccn2)cc1
At 10 µM unless noted
  inhibition: 8.9% (inactive)

## Cc1nc(NCc2ccccc2)c(C(N)=O)c2c1COC(C)(C)C2
At 10 µM unless noted
  inhibition: 37.7% (active)

## CC(C)(C)NC(=O)NCc1ccco1
At 10 µM unless noted
  inhibition: 41.4% (active)

## CN(c1ccc(O)cc1)c1nc(-c2cccnc2)cs1
At 10 µM unless noted
  inhibition: 12.3% (inactive)

## O=C(Nc1ccc(C(=O)N2CCOCC2)cc1)Nc1cccc(C(F)(F)F)c1
At 10 µM unless noted
  inhibition: -1.5% (inactive)

## COc1cccc(CNc2ncc(-c3ccccc3)n2C)c1
At 10 µM unless noted
  inhibition: -8.5% (inactive)

## CC(=O)c1ccc(NC(=S)NC(=O)CC(C)C)cc1
At 10 µM unless noted
  inhibition: 27.8% (inactive)

## O=C(NC(=S)Nc1ccc(Cl)cc1Cl)C1CC1
At 10 µM unless noted
  inhibition: 10.6% (inactive)

## COc1ccc(N(C)C(=O)C2CCN(S(=O)(=O)c3cccc4nsnc34)CC2)cc1
At 10 µM unless noted
  inhibition: 9.7% (inactive)

## CCOCCCNC(=O)C(NC(=O)c1ccc(=O)[nH]c1)c1ccc(Cl)cc1 (centres undefined)
At 10 µM unless noted
  inhibition: 38.8% (active)

## CCOCCCNC(=O)C(NC(=O)Cc1c[nH]c2ccccc12)c1ccc(OC)cc1 (centres undefined)
At 10 µM unless noted
  inhibition: 6.3% (inactive)

## COc1ccc(N2C(=O)C3CCCN3C2c2cccs2)cc1 (centres undefined)
At 10 µM unless noted
  inhibition: 11.5% (inactive)

## Cc1ccccc1NC(=O)NCc1ccco1
At 10 µM unless noted
  inhibition: 23.9% (inactive)

## O=C(NCc1cccs1)C1CCN(S(=O)(=O)c2ccc(Cl)cc2)CC1
At 10 µM unless noted
  inhibition: 23.6% (active)

## CCCCNC(=O)CSc1nc2n[nH]c(C)c2c(=N)n1-c1cccc(Cl)c1C
At 10 µM unless noted
  inhibition: -3.5% (inactive)

## Cc1[nH]n(C(N)=S)c(=O)c1N=Nc1ccc(Cl)cc1Cl
At 10 µM unless noted
  inhibition: 0.4% (inactive)

## Cc1cc(NC(=O)c2ccccc2C)no1
At 10 µM unless noted
  inhibition: 17% (inactive)

## O=C(NCc1cccs1)C1CCN(S(=O)(=O)c2ccc3c(c2)OCCO3)CC1
At 10 µM unless noted
  inhibition: -1.6% (inactive)

## CC1Cc2cc(/C(O)=C3\C(=O)C(=O)N(Cc4cccnc4)C3c3ccccc3F)ccc2O1 (centres undefined)
At 10 µM unless noted
  inhibition: 29.4% (inactive)

## Cc1nc(Cl)c(C#N)c2c1CCCC2
At 10 µM unless noted
  inhibition: 41.9% (active)

## O=C(CCCCCn1c(=S)[nH]c2ccsc2c1=O)NC1CCCCC1
At 10 µM unless noted
  inhibition: -20.3% (inactive)

## O=C(CN1CCCCCC1)Nc1ccc(Br)cc1[N+](=O)[O-]
At 10 µM unless noted
  inhibition: -4.1% (inactive)

## CCCCNC(=O)CSc1nnc(-c2ccco2)n1C
At 10 µM unless noted
  inhibition: 10.9% (inactive)

## CCOCCCNC(=O)C(NC(=O)c1ccc(=O)[nH]c1)c1ccc(C)cc1 (centres undefined)
At 10 µM unless noted
  inhibition: -4% (inactive)

## COc1cccc(NC(=O)[C@H](Cc2c[nH]c3ccccc23)NC(=O)[C@@H]2Cc3ccccc3CN2)c1
At 10 µM unless noted
  inhibition: 17.2% (inactive)

## CCOCCCNC(=O)C(NC(=O)c1ccccc1O)c1ccccc1 (centres undefined)
At 10 µM unless noted
  inhibition: -7.8% (inactive)

## COc1ccc(-n2nc(C(=O)NCC(=O)N3CCN(c4ccccc4OC)CC3)c3ccccc3c2=O)c(OC)c1
At 10 µM unless noted
  inhibition: 20.4% (inactive)

## COc1ccccc1C(=O)COC(=O)CNS(=O)(=O)c1ccc(NC(C)=O)cc1
At 10 µM unless noted
  inhibition: 16.9% (inactive)

## COc1cccc(-n2c(SCC(=O)NC3CCCCC3)nc3n[nH]c(C)c3c2=N)c1
At 10 µM unless noted
  inhibition: -7.2% (inactive)

## CCc1ccc(/C=N/NC(=O)c2nnn(-c3nonc3N)c2CN2CCc3ccccc32)cc1
At 10 µM unless noted
  inhibition: 0% (inactive)

## COc1ccc(-c2c(C#Cc3ccccc3)c3ccccc3n2C)cc1
At 10 µM unless noted
  inhibition: 15.3% (inactive)

## O=C(CN1CCN(C(=O)C2CCCO2)CC1)Nc1c(Cl)cccc1Cl (centres undefined)
At 10 µM unless noted
  inhibition: 17.6% (inactive)

## Cc1ccc(S(=O)(=O)N2CCN=C2SCc2c(F)cccc2Cl)cc1
At 10 µM unless noted
  inhibition: 14.5% (inactive)

## O=C(Nc1nnc(C2CC2)s1)c1cc(Cl)sc1Cl
At 10 µM unless noted
  inhibition: 5.9% (inactive)

## O=C(NCc1ccc(Cl)cc1)C1CCN(S(=O)(=O)c2cccs2)CC1
At 10 µM unless noted
  inhibition: 4% (inactive)

## Cn1c(SCC(=O)c2cccs2)nnc1-c1ccco1
At 10 µM unless noted
  inhibition: 14.7% (inactive)

## O=C(NCCCc1ccccc1)C(=O)NCC1OCCN1S(=O)(=O)c1ccccc1 (centres undefined)
At 10 µM unless noted
  inhibition: -4.3% (inactive)

## Cn1c(SCC(=O)C(C)(C)C)nnc1-c1ccccn1
At 10 µM unless noted
  inhibition: 43.3% (active)

## CC(=O)Nc1ccc(NC(=O)CS(=O)(=O)c2cn(CC(=O)N3CCCCC3)c3ccccc23)cc1
At 10 µM unless noted
  inhibition: 5.8% (inactive)

## CCOCCCNC(=O)C(NC(=O)CNC(=O)c1ccccc1)c1ccc(OC)cc1 (centres undefined)
At 10 µM unless noted
  inhibition: -2.8% (inactive)

## COc1ccc(N2C(=O)C3CCCN3C2c2cc(OC)c(OC)cc2OC)cc1 (centres undefined)
At 10 µM unless noted
  inhibition: 41.6% (active)

## COc1ccc(CCNC(=O)C(=O)NCC2OCCN2S(=O)(=O)c2cccs2)cc1OC (centres undefined)
At 10 µM unless noted
  inhibition: 0.8% (inactive)

## COCc1c(N)c(C)nc(Cl)c1C#N
At 10 µM unless noted
  inhibition: -22.9% (inactive)

## Cc1ccc(-n2c(SCC(=O)NCCC3=CCCCC3)nc3n[nH]c(C)c3c2=N)cc1Cl
At 10 µM unless noted
  inhibition: 39.4% (active)

## COc1ccc(N2C(=O)C3CCCN3C2c2cccc(OC)c2)cc1 (centres undefined)
At 10 µM unless noted
  inhibition: -8.3% (inactive)

## O=C(NCC(=O)N1CCN(c2ncc(C(F)(F)F)cc2Cl)CC1)c1ccc(Br)o1
At 10 µM unless noted
  inhibition: 6.1% (inactive)

## Cc1ccc(NC(=O)c2cc3ccccc3o2)cc1
At 10 µM unless noted
  inhibition: 8.6% (inactive)

## COc1ccc(C2C(C(C)=O)=C(O)C(=O)N2CCc2c[nH]c3ccccc23)cc1 (centres undefined)
At 10 µM unless noted
  inhibition: 5.6% (inactive)

## CCOCCCNC(=O)C(NC(=O)CNC(=O)c1ccccc1)c1ccc(C)cc1 (centres undefined)
At 10 µM unless noted
  inhibition: 38.2% (active)

## COC(=O)c1ccc2c(C(C)(C)O)c(C(C)(C)O)[nH]c2c1
At 10 µM unless noted
  inhibition: 2.7% (inactive)

## O=C(Nc1cccc(Cl)c1Cl)c1ccccc1NC(=O)C1CC=CCC1C(=O)O (centres undefined)
At 10 µM unless noted
  inhibition: 11% (inactive)

## CCCN1C2CCCC1CC(NC(=O)NC13CC4CC(CC(C4)C1)C3)C2 (centres undefined)
At 10 µM unless noted
  inhibition: 13.5% (inactive)

## COc1cccc(C(C(=O)NC2CCCC2)N(C(=O)c2ccco2)c2cccc(C(C)=O)c2)c1OC (centres undefined)
At 10 µM unless noted
  inhibition: 24.9% (inactive)

## CCCn1c(CCNc2nc(-c3ccc(OC)cc3)cs2)nc2ccccc21
At 10 µM unless noted
  inhibition: -2.4% (inactive)

## O=C(CSc1ncnc2c1nnn2Cc1ccc(F)cc1)NC1CCCC1
At 10 µM unless noted
  inhibition: 23.4% (active)

## O=C(Cc1ccc(F)cc1)NC1CCCC1
At 10 µM unless noted
  inhibition: 9.3% (inactive)

## O=C(CSc1ncnc2c1oc1ccccc12)NC1CCCC1
At 10 µM unless noted
  inhibition: 15.8% (inactive)

## COc1ccc(-c2cc(C(=O)N(C)Cc3ccc(OC)c(OC)c3OC)c3ccccc3n2)cc1OC
At 10 µM unless noted
  inhibition: 19% (inactive)

## Cc1nnc(NC2=NCCCCC2)o1
At 10 µM unless noted
  inhibition: 37.9% (active)

## Cn1cccc1C(=O)N1CCc2ccccc2C1
At 10 µM unless noted
  inhibition: 19.1% (inactive)

## CCC(C)c1ccc(NC(=S)N2CCCC2)cc1 (centres undefined)
At 10 µM unless noted
  inhibition: -2.6% (inactive)

## COc1cc(/C=N/O)ccc1OCc1ccc([N+](=O)[O-])cc1
At 10 µM unless noted
  inhibition: 12.2% (inactive)

## COC(=O)c1ccc(COc2ccc(/C=C/C(=O)c3ccc(OC)c(CSCC(=O)O)c3)cc2OC)cc1
At 10 µM unless noted
  inhibition: 34.2% (active)

## COc1ccc(C(=O)/C=C/c2ccc(-c3ccccc3)cc2)cc1CSCC(=O)O
At 10 µM unless noted
  inhibition: 3% (inactive)

## CC(=O)Nc1ccc(N2C(=O)CC(Sc3nccc(C)n3)C2=O)cc1 (centres undefined)
At 10 µM unless noted
  inhibition: -0.3% (inactive)

## Cn1c(NC(=O)c2ccccc2)nc2ccccc21
At 10 µM unless noted
  inhibition: 7.4% (inactive)

## CCc1ccc(S(=O)(=O)N/N=C\c2ccc([N+](=O)[O-])o2)cc1
At 10 µM unless noted
  inhibition: 9.4% (inactive)

## Cc1cc2ccccn2c1C(=O)c1cccc(F)c1
At 10 µM unless noted
  inhibition: 17.6% (inactive)

## Cc1ccc(C(C[N+](=O)[O-])c2c(C)cc3ccccn23)cc1 (centres undefined)
At 10 µM unless noted
  inhibition: 98.9% (active)

## CCC1=Nc2cc(C(=O)NCCCN3CCOCC3)ccc2Sc2ccc(Br)cc21
At 10 µM unless noted
  inhibition: 7.2% (inactive)

## CCc1ccc(CN(C)C(=O)C2CCC(=O)N(Cc3cccc(OC)c3)C2)nc1 (centres undefined)
At 10 µM unless noted
  inhibition: 9.6% (inactive)

## Cc1oc2cc3oc(=O)ccc3cc2c1C
At 10 µM unless noted
  inhibition: 8.6% (inactive)

## COc1cccc2sc(N(CCCN(C)C)C(=O)CCS(=O)(=O)c3ccccc3)nc12
At 10 µM unless noted
  inhibition: 14.3% (inactive)

## Cc1cccc2sc(N(CCCN(C)C)C(=O)CCS(=O)(=O)c3ccccc3)nc12
At 10 µM
  inhibition: 78.1% (active)
Triplicate retest, at 20 µM
  inhibition: 99.3%

## CN(C)CCCN(C(=O)COc1ccccc1)c1nc2c(Cl)cccc2s1
At 10 µM unless noted
  inhibition: 3.9% (inactive)

## CC(C)CCNC(=O)c1ccc2c(Cl)c3c(nc2c1)CCC3
At 10 µM unless noted
  inhibition: 16.8% (inactive)

## Cc1ccc(N(Cc2cc(=O)[nH]c3ccccc23)C(=O)CCl)cc1
At 10 µM unless noted
  inhibition: 17.4% (inactive)

## O=C(CC(=O)Nc1ccc(Cl)c(Cl)c1)N/N=C/c1ccc(O)cc1
At 10 µM unless noted
  inhibition: 21.7% (inactive)

## Cc1ccc(NC(=O)C/C(N)=N/O)cc1Cl
At 10 µM unless noted
  inhibition: -8.9% (inactive)

## O=C(CC(O)(C(F)(F)F)C(F)(F)F)Nc1ccc(Cl)c(Cl)c1
At 10 µM
  inhibition: 78.5% (active)
Triplicate retest, at 20 µM
  inhibition: 110%

## COc1ccc(C(=O)C2CCCN(C(=O)c3cc(C)on3)C2)cc1F (centres undefined)
At 10 µM unless noted
  inhibition: 4% (inactive)
